Test results reported in publication PMC5540273 (PLoS ONE, 2017).
Read-outs that look alike come from different tables or passages of the source.

Assays:
CDK8 = settings: concentration: 1 μM, replicates: in singlicate; n = 1
CDK9 = settings: concentration: 1 μM, replicates: in singlicate; n = 1
CDKL1 = settings: concentration: 1 μM, replicates: in singlicate; n = 1
CDKL2 = settings: concentration: 1 μM, replicates: in singlicate; n = 1
CDKL3 = settings: concentration: 1 μM, replicates: in singlicate; n = 1
CDKL5 = settings: concentration: 1 μM, replicates: in singlicate; n = 1
CHEK1 = settings: concentration: 1 μM, replicates: in singlicate; n = 1
CHEK2 = settings: concentration: 1 μM, replicates: in singlicate; n = 1
CIT = settings: n = 1
CLK1 = settings: concentration: 1 μM, replicates: in singlicate; n = 1
CLK2 = settings: concentration: 1 μM, replicates: in singlicate; n = 1
CLK3 = settings: concentration: 1 μM, replicates: in singlicate; n = 1
CLK4 = settings: concentration: 1 μM, replicates: in singlicate; n = 1
CSF1R-autoinhibited = settings: concentration: 1 μM, replicates: in singlicate; n = 1
CSF1R = settings: concentration: 1 μM, replicates: in singlicate; n = 1
CSK = settings: concentration: 1 μM, replicates: in singlicate; n = 1
CSNK1A1L = settings: concentration: 1 μM, replicates: in singlicate; n = 1
CSNK1A1 = settings: concentration: 1 μM, replicates: in singlicate; n = 1
CSNK1D = settings: concentration: 1 μM, replicates: in singlicate; n = 1
CSNK1E = settings: concentration: 1 μM, replicates: in singlicate; n = 1
[1] = concentration: 1 μM, replicates: in singlicate
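Further: KINOMEscan kinase panel screen.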

COC(=O)Nc1nc2cc(Oc3ccc(NC(=O)Nc4cc(C(F)(F)F)ccc4F)cn3)ccc2[nH]1.Cl.Cl [GW681170]
%Inh (CDK8): 100% | %Inh (CDK9): 0% | %Inh (CDKL1): 29% | %Inh (CDKL2): 98.3% | %Inh (CDKL3): 56% | %Inh (CDKL5): 0% | %Inh (CHEK1): 0% | %Inh (CHEK2): 24% | %Inh (CIT; [1]): 100% | %Inh (CLK1): 42% | %Inh (CLK2): 8% | %Inh (CLK3): 0% | %Inh (CLK4): 61% | %Inh (CSF1R-autoinhibited): 0% | %Inh (CSF1R): 67% | %Inh (CSK): 0% | %Inh (CSNK1A1L): 0% | %Inh (CSNK1A1): 0% | %Inh (CSNK1D): 6% | %Inh (CSNK1E): 0%

CC(=O)Nc1nc2cnc(Nc3cc(NC(=O)c4cccc(C5(C#N)CC5)c4Cl)ccc3C)nc2s1
%Inh (CDK8): 21% | %Inh (CDK9): 0% | %Inh (CDKL1): 5% | %Inh (CDKL2): 36% | %Inh (CDKL3): 24% | %Inh (CDKL5): 0% | %Inh (CHEK1): 0% | %Inh (CHEK2): 4% | %Inh (CIT; [1]): 62% | %Inh (CLK1): 0% | %Inh (CLK2): 0% | %Inh (CLK3): 0% | %Inh (CLK4): 10% | %Inh (CSF1R-autoinhibited): 15% | %Inh (CSF1R): 99.4% | %Inh (CSK): 41% | %Inh (CSNK1A1L): 23% | %Inh (CSNK1A1): 0% | %Inh (CSNK1D): 0% | %Inh (CSNK1E): 0%

COc1cccc(C2=C(Nc3ccc(Cl)c(C(=O)O)c3)C(=O)NC2=O)c1 [SB-390769]
%Inh (CDK8): 0% | %Inh (CDK9): 0% | %Inh (CDKL1): 47% | %Inh (CDKL2): 25% | %Inh (CDKL3): 100% | %Inh (CDKL5): 6% | %Inh (CHEK1): 0% | %Inh (CHEK2): 0% | %Inh (CIT; [1]): 40% | %Inh (CLK1): 12% | %Inh (CLK2): 6% | %Inh (CLK3): 0% | %Inh (CLK4): 17% | %Inh (CSF1R-autoinhibited): 13% | %Inh (CSF1R): 0% | %Inh (CSK): 0% | %Inh (CSNK1A1L): 5% | %Inh (CSNK1A1): 0% | %Inh (CSNK1D): 8% | %Inh (CSNK1E): 13%

CN(C)S(=O)(=O)c1cc(-c2ccc3nccc(-c4cccc(S(N)(=O)=O)c4)c3c2)cnc1N [GSK1669921]
%Inh (CDK8): 35% | %Inh (CDK9): 0% | %Inh (CDKL1): 77% | %Inh (CDKL2): 25% | %Inh (CDKL3): 0% | %Inh (CDKL5): 12% | %Inh (CHEK1): 100% | %Inh (CHEK2): 0% | %Inh (CIT; [1]): 16% | %Inh (CLK1): 57% | %Inh (CLK2): 86% | %Inh (CLK3): 21% | %Inh (CLK4): 54% | %Inh (CSF1R-autoinhibited): 0% | %Inh (CSF1R): 7% | %Inh (CSK): 0% | %Inh (CSNK1A1L): 14% | %Inh (CSNK1A1): 49% | %Inh (CSNK1D): 0% | %Inh (CSNK1E): 33%

CCn1c(-c2nonc2N)nc2c(C#CC(C)(C)O)ncc(OCCCCN)c21.O=C(O)C(F)(F)F.O=C(O)C(F)(F)F [GSK507274]
%Inh (CDK8): 0% | %Inh (CDK9): 0% | %Inh (CDKL1): 0% | %Inh (CDKL2): 53% | %Inh (CDKL3): 0% | %Inh (CDKL5): 10% | %Inh (CHEK1): 2% | %Inh (CHEK2): 0% | %Inh (CIT; 1 µM): 100% | %Inh (CLK1): 21% | %Inh (CLK2): 69% | %Inh (CLK3): 11% | %Inh (CLK4): 43% | %Inh (CSF1R-autoinhibited): 0% | %Inh (CSF1R): 21% | %Inh (CSK): 0% | %Inh (CSNK1A1L): 18% | %Inh (CSNK1A1): 19% | %Inh (CSNK1D): 29% | %Inh (CSNK1E): 38%

COc1cc(Nc2nccc(-c3c(-c4cccc(NC(=O)c5c(F)cccc5F)c4)nn4ncccc34)n2)cc(OC)c1OC [GSK327238]
%Inh (CDK8): 4% | %Inh (CDK9): 0% | %Inh (CDKL1): 20% | %Inh (CDKL2): 13% | %Inh (CDKL3): 62% | %Inh (CDKL5): 10% | %Inh (CHEK1): 0% | %Inh (CHEK2): 14% | %Inh (CIT; [1]): 71% | %Inh (CLK1): 23% | %Inh (CLK2): 0% | %Inh (CLK3): 0% | %Inh (CLK4): 2% | %Inh (CSF1R-autoinhibited): 55% | %Inh (CSF1R): 100% | %Inh (CSK): 98.1% | %Inh (CSNK1A1L): 7% | %Inh (CSNK1A1): 0% | %Inh (CSNK1D): 23% | %Inh (CSNK1E): 94.7%

Cn1cc(-c2[nH]c3cc(NC(=O)[C@H](N)C4CCCCC4)cc4c3c2C=NNC4=O)cn1
%Inh (CDK8): 0% | %Inh (CDK9): 0% | %Inh (CDKL1): 16% | %Inh (CDKL2): 0% | %Inh (CDKL3): 18% | %Inh (CDKL5): 0% | %Inh (CHEK1): 98.4% | %Inh (CHEK2): 96.6% | %Inh (CIT; [1]): 97.5% | %Inh (CLK1): 56% | %Inh (CLK2): 16% | %Inh (CLK3): 13% | %Inh (CLK4): 55% | %Inh (CSF1R-autoinhibited): 49% | %Inh (CSF1R): 100% | %Inh (CSK): 71% | %Inh (CSNK1A1L): 3% | %Inh (CSNK1A1): 24% | %Inh (CSNK1D): 14% | %Inh (CSNK1E): 11%

O=C(Nc1n[nH]c2cc(-c3ccoc3)ccc12)C1CC1 [SB-738481]
%Inh (CDK8): 11% | %Inh (CDK9): 2% | %Inh (CDKL1): 18% | %Inh (CDKL2): 87% | %Inh (CDKL3): 10% | %Inh (CDKL5): 50% | %Inh (CHEK1): 0% | %Inh (CHEK2): 6% | %Inh (CIT; [1]): 0% | %Inh (CLK1): 23% | %Inh (CLK2): 73% | %Inh (CLK3): 13% | %Inh (CLK4): 9% | %Inh (CSF1R-autoinhibited): 0% | %Inh (CSF1R): 2% | %Inh (CSK): 0% | %Inh (CSNK1A1L): 5% | %Inh (CSNK1A1): 0% | %Inh (CSNK1D): 2% | %Inh (CSNK1E): 0%

CNC(=O)c1ccccc1Nc1nc(Nc2ccc(N3CCOCC3)cc2)ncc1Cl.Cl [GSK1576028]
%Inh (CDK8): 1% | %Inh (CDK9): 27% | %Inh (CDKL1): 36% | %Inh (CDKL2): 35% | %Inh (CDKL3): 0% | %Inh (CDKL5): 0% | %Inh (CHEK1): 65% | %Inh (CHEK2): 91.3% | %Inh (CIT; [1]): 26% | %Inh (CLK1): 99.5% | %Inh (CLK2): 97.1% | %Inh (CLK3): 90% | %Inh (CLK4): 98.8% | %Inh (CSF1R-autoinhibited): 89% | %Inh (CSF1R): 97.5% | %Inh (CSK): 85% | %Inh (CSNK1A1L): 68% | %Inh (CSNK1A1): 30% | %Inh (CSNK1D): 36% | %Inh (CSNK1E): 13%
